Compound activity as filed in PubChem.
Tau fibril ThT = tau fibrillization inhibition (ThT binding) | P10636 | recombinant tau K18 P301L, heparin-induced fibrillization, ThT fluorescence | Potency, µM (doses to about 57.4 µM), for inactives: at the top dose activity, negative = inhibition, most hits filed as inhibitors | 2.1% of 270,000 active; also: nearly all actives have a fitted effect of over 55% in size
Target sequence (P10636 561-689 P618L limits assumed): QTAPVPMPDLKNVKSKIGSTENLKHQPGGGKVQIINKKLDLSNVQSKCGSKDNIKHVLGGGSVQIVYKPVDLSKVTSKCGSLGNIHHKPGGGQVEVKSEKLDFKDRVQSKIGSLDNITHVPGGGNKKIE
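In this qHTS, human K18 P301L tau is incubated with compound and heparin for 6 hr at 37 C, and Thioflavin T fluorescence then reports fibril load.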
TRb SRC2 PPI = disrupts binding of human TR beta to SRC2; Potency, µM (series often up to 106 µM), for the others: at the top dose activity change, negative = inhibition, most hits filed as inhibitors; 0.065% of 280,000 active; TRbeta-SRC2 peptide binding, fluorescence polarization; receptor liganded with 1 µM T3; AID 1469; P10828;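 also: plate controls were bound peptide for no effect and peptide without receptor for full effect; nearly all actives have a fitted effect of over 50% in size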
Target sequence (P10828 whole entry, looked up): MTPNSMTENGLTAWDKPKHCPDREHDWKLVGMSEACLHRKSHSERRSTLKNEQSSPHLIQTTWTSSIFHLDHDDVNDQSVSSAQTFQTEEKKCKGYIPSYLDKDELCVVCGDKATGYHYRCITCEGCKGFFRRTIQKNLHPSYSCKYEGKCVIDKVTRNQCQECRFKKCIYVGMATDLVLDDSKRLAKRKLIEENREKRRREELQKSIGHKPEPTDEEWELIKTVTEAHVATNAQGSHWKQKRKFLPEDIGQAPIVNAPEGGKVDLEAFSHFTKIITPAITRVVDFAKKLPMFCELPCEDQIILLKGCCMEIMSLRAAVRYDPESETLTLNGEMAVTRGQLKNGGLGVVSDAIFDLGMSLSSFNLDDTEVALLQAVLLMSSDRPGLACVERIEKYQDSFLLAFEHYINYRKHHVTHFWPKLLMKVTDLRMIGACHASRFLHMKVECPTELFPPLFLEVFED
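A fluorescence polarization screen tested compounds at multiple concentrations against complex formation between 0.6 uM TRb ligand-binding domain and 20 nM Texas Red SRC2 peptide, with 1 uM T3 present; readout after 5 hr.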
Tau fibril FP = inhibitors of human tau fibril formation. K18 P301L tau heparin fibrillization, Alexa594 FP, 6 h. P10636. AID 1468. 0.39% of 280,000 active. Potency, µM (series often up to 57.7 µM), for inactives: at the highest dose activity, negative = inhibition, most hits filed as inhibitors; also: nearly all actives have a fitted effect of over 55% in size
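FP of Alexa 594-tau after heparin (20 uM) induction. Substrate: human K18 P301L, 15 uM unlabeled, 0.24 uM labeled. Buffer 100 mM sodium acetate pH 7. 6 hr, 37 C.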
Tau fluor cs = counter-screen for tau fibril formation inhibitors | tau K18 P301L Alexa594 fluorescence, heparin fibrillization | Potency, µM (titrated, usually from 57.7 µM), for the others: top-dose activity change, negative = decrease | 0.93% of 280,000 active; also: nearly all actives have a fitted effect of over 55% in size
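Human tau K18 P301L (15 uM unlabeled, 0.24 uM Alexa 594-labeled) in 100 mM sodium acetate pH 7 with 20 uM heparin, 6 hr at 37 C. ThT 30 uM added, 1 hr ambient; Alexa 594 FP and total fluorescence read at 555/632 nm.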
GoLoco inh red = RGS12 GoLoco-Gai1 interaction inhibition; P63096; Gai1:RGS12 GoLoco peptide FP, rhodamine, 10 min; Potency, µM (titrated, usually from 61.6 µM), without a hit: at the top dose activity, negative = inhibition, most hits filed as inhibitors; 0.44% of 230,000 active; active = well fitted inhibition curve with a large enough effect, not every such curve was filed as active; inactive = no such curve, though single readings can be large or run the other way; also: nearly all actives have a fitted effect of over 30% in size
TexasRed fluor = alters Texas Red total fluorescence, flagging assay interference; TRb/SRC2 Texas Red total fluorescence interference; Potency, µM (titrated, usually from 106 µM), without a hit: top-dose fluorescence change, negative = quenching; 0.29% of 280,000 active; active = well fitted curve in either direction with a large enough effect; inconclusive = small, poorly fitted or top-dose-only effect
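Human TRb ligand-binding domain at 0.6 uM with 20 nM Texas Red SRC2 peptide in Tris buffer containing 1 uM T3 and 5% DMSO, incubated with compound 5 h at ambient temperature. Total fluorescence (555/632 nm) calculated as parallel + 2 × perpendicular.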
* = called active by the depositor; [ ] = another dose, or the depositor's remark. Only some compounds are listed: those with a hit (about 3.2% of all), similar ones and a draw of the others. Unless noted, calls follow the shape of the dose curve; as a rule, active = well fitted curve in the direction sought with a large enough effect; inconclusive = small, poorly fitted or top-dose-only effect, or another doubt; inactive = no such curve, though single readings can be large; an effect the other way counts as inactive or inconclusive. Unless noted, % is scaled to controls: 0 for no effect and ±100 for the full control effect; potency is read from the fitted curve at half-maximal effect.

What do the screens show for `OC[C@@H]1O[C@@H](Oc2ccc(O)cc2)[C@H](O)[C@@H](O)[C@@H]1O`?
TRb SRC2 PPI: -6%; TexasRed fluor: 0%

What do the screens show for `N#CC(=C(/N)Sc1ccccc1N)/C(C#N)=C(/N)Sc1ccccc1N`?
Tau fibril ThT: 35µM*; TRb SRC2 PPI: 1%; Tau fluor cs: 25µM*[quencher]; GoLoco inh red: -1%; TexasRed fluor: -4%

Results for CCN(C(=O)CSc1nc(-c2ccc(C(C)C)cc2)no1)c1ccccc1 ?
Tau fibril ThT: -14%; TRb SRC2 PPI: 0%; Tau fibril FP: -2%; Tau fluor cs: -15%; TexasRed fluor: -2%

What do the screens show for `Cc1nc(Nc2ccccc2)sc1-c1ccccc1`?
Tau fibril ThT: inconclusive; TRb SRC2 PPI: 6%; Tau fibril FP: 12%; Tau fluor cs: 7.9µM*[quencher]; TexasRed fluor: -2%

How did NC(N)=NCCC[C@H](N)C(=O)N1CCC[C@H]1C(=O)N1CCC[C@H]1C(=O)NCC(=O)N[C@@H](Cc1ccccc1)C(=O)N[C@@H](CO)C(=O)N1CCC[C@H]1C(=O)N[C@@H](Cc1ccccc1)C(=O)O do in these assays?
TRb SRC2 PPI: 11%; TexasRed fluor: -1%

What do the screens show for `COc1ccc(C2(C(=O)c3ccccc3)C(=O)c3ccccc3C2=O)cc1`?
Tau fibril ThT: 14µM*; TRb SRC2 PPI: 2%; Tau fibril FP: inconclusive; Tau fluor cs: inconclusive; GoLoco inh red: 16%; TexasRed fluor: -2%

How did Cc1cccc(C2NC(=O)c3c(sc4c3CCN(C)C4)N2)c1O (stereo not drawn) do in these assays?
Tau fibril ThT: 16µM*; TRb SRC2 PPI: -19%[53 µM]; Tau fibril FP: -13%; Tau fluor cs: -22%; TexasRed fluor: inconclusive

What do the screens show for `COc1cc(NC(=O)Nc2cccc(C(C)=O)c2)cc(OC)c1OC`?
Tau fibril ThT: -19%; TRb SRC2 PPI: -5%; Tau fibril FP: inconclusive; Tau fluor cs: inconclusive; GoLoco inh red: 9%; TexasRed fluor: -6%

What do the screens show for `CCOC(=O)c1cccc(NC(=O)CC2C(=O)N(c3ccc(Cl)cc3)C(=O)N2C2CCCC2)c1` (stereo not drawn)?
Tau fibril ThT: -6%; TRb SRC2 PPI: 1%; Tau fibril FP: -15%; Tau fluor cs: inconclusive; TexasRed fluor: -3%

Results for O=C(O)c1cc(N=Nc2c(O)ccc3ccccc23)cc(C(=O)O)c1 ?
Tau fibril ThT: 16µM*; TRb SRC2 PPI: 12%; Tau fibril FP: -4%; Tau fluor cs: -11%; GoLoco inh red: 153%; TexasRed fluor: inconclusive

What do the screens show for `CCOc1cc(/C=C2\C(=O)N(CCc3ccc(OC)c(OC)c3)C(C)=C2C(=O)OC)ccc1O`?
Tau fibril ThT: 28µM*; TRb SRC2 PPI: 0%; Tau fibril FP: inconclusive; Tau fluor cs: inconclusive; GoLoco inh red: -28%; TexasRed fluor: 3%

Results for O=[N+]([O-])c1ccc(N2CCOCC2)cc1O ?
Tau fibril ThT: inconclusive; TRb SRC2 PPI: -11%; Tau fibril FP: -2%; Tau fluor cs: -14%; GoLoco inh red: 3%; TexasRed fluor: -4%

Results for COc1ccc(N=C2S/C(=C\c3ccc(OCC(=O)O)cc3)C(=O)N2CCc2c[nH]c3ccccc23)cc1 ?
Tau fibril ThT: 7%; TRb SRC2 PPI: -4%; Tau fibril FP: inconclusive; Tau fluor cs: 11%; GoLoco inh red: 1%; TexasRed fluor: -5%

How did O=C(O)c1ccc(/C=C2\SC(=S)N(Nc3ccccc3)C2=O)cc1 do in these assays?
Tau fibril ThT: inconclusive; TRb SRC2 PPI: 7%; Tau fibril FP: -17%; Tau fluor cs: inconclusive; GoLoco inh red: 1%; TexasRed fluor: -2%

What do the screens show for `CCCCCCn1c(=O)[nH]c2nc3cc(N)ccc3nc2c1=O`?
Tau fibril ThT: 28µM*; TRb SRC2 PPI: 2%; Tau fibril FP: inconclusive; Tau fluor cs: inconclusive; TexasRed fluor: 0%

What do the screens show for `CCc1ccc(S(=O)(=O)c2nnn3c2nc(Nc2ccc(NC(C)=O)cc2)c2sccc23)cc1`?
Tau fibril ThT: 2%; TRb SRC2 PPI: -1%; Tau fibril FP: -16%; Tau fluor cs: inconclusive; TexasRed fluor: -2%

Results for CC[C@H](C)[C@H](NC(=O)[C@H](CC(=O)O)NC(=O)[C@H](CC(C)C)NC(=O)[C@H](Cc1cnc[nH]1)NC(=O)[C@H](C)NC(=O)[C@H](Cc1ccccc1)NC(=O)[C@H](Cc1ccc(O)cc1)NC(=O)[C@@H](NC(=O)[C@H](C)NC(=O)[C@H](CCC(=O)O)NC(=O)[C@H](CCC(=O)O)NC(=O)[C@H](CC(=O)O)NC(=O)CCC(=O)O)C(C)C)C(=O)N[C@H](C(=O)N[C@@H](Cc1c[nH]c2ccccc12)C(=O)O)[C@@H](C)CC ?
TRb SRC2 PPI: 9%; TexasRed fluor: -2%

Results for Cc1cc(NC(=O)Nc2ccc(N(C)C)cc2)c2cc(F)cc(F)c2n1 ?
Tau fibril ThT: inconclusive; TRb SRC2 PPI: -10%; Tau fibril FP: -6%; Tau fluor cs: 7.9µM*[quencher]; GoLoco inh red: -10%; TexasRed fluor: -14%

How did CCc1ccc(NC(=O)N2CC=C(c3c[nH]c4ccccc34)CC2)cc1 do in these assays?
Tau fibril ThT: 7.1µM*; TRb SRC2 PPI: -2%; Tau fibril FP: -1%; Tau fluor cs: 13µM*[quencher]; TexasRed fluor: -12%

How did CCOC(=O)N1CCC(Nc2c(Nc3cccc(CC)c3)c(=O)c2=O)CC1 do in these assays?
Tau fibril ThT: inconclusive; TRb SRC2 PPI: -26%; Tau fibril FP: inconclusive; Tau fluor cs: 14µM*[quencher]; GoLoco inh red: 10%; TexasRed fluor: 0%

What do the screens show for `CS(=O)(=O)c1ccc(C(=O)NCCN2C(=O)S/C(=C\c3cccnc3)C2=O)cc1[N+](=O)[O-]`?
Tau fibril ThT: 16µM*; TRb SRC2 PPI: 1%; Tau fibril FP: inconclusive; Tau fluor cs: inconclusive; GoLoco inh red: 4%; TexasRed fluor: -7%

How did Cc1cccc(N2NC(=O)/C(=C/c3ccc(-c4ccc(Cl)c(C(=O)O)c4)o3)C2=O)c1 do in these assays?
Tau fibril ThT: 7.1µM*; TRb SRC2 PPI: -1%; Tau fibril FP: inconclusive; Tau fluor cs: inconclusive; GoLoco inh red: -11%; TexasRed fluor: -2%

Results for COc1ccc(/C=C/C(=O)c2ccc(O)cc2O)cc1 ?
Tau fibril ThT: 11µM*; TRb SRC2 PPI: 3%; Tau fibril FP: -15%; Tau fluor cs: inconclusive; GoLoco inh red: 0%; TexasRed fluor: -6%

What do the screens show for `Nc1nn2c(C(F)(F)F)cc(=O)[nH]c2c1N=Nc1cccc(F)c1`?
Tau fibril ThT: 7.9µM*; TRb SRC2 PPI: 9%; Tau fibril FP: -15%; Tau fluor cs: inconclusive; GoLoco inh red: 11%; TexasRed fluor: inconclusive

How did COc1ccc(NC(=O)c2cn(CC(C)C)c(=O)c3cc(OC)c(OC)cc23)cc1Cl do in these assays?
Tau fibril ThT: inconclusive; TRb SRC2 PPI: 7%; Tau fibril FP: -9%; Tau fluor cs: -19%; TexasRed fluor: -2%

Results for O=C(NCCc1ccccc1)c1ccc2nc(-c3ccco3)c(-c3ccco3)nc2c1 ?
Tau fibril ThT: 7.1µM*; TRb SRC2 PPI: 9%; Tau fibril FP: inconclusive; Tau fluor cs: inconclusive; GoLoco inh red: -5%; TexasRed fluor: 28µM*[quencher]
